Measured values taken from PubChem BioAssay (Tox21).
Results filed as inconclusive are left out. Active and inactive are the calls of the source. Unless noted, the call rests on the fitted dose curve.

Key:
[1] = Nuclear factor erythroid 2-related factor 2/antioxidant responsive element (Nrf2/ARE) small molecule agonists: qHTS cell viability counter screen in human keratinocytes (AID 1919968; active means well fitted curve in the direction sought with a large enough effect in the repeat runs; an effect the other way counts as inactive or inconclusive; further: nearly all actives have a fitted effect of over 55% in size)
Method in brief: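 CellTiter-Fluor fluorescence, read 1 h after reagent, gave viability in the same wells as the ARE-luciferase assay. KeratinoSens cells (1,500/well) had 23 h compound exposure at 37 C/5% CO2 following 5 h plating.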

[2] = Nuclear factor erythroid 2-related factor 2/antioxidant responsive element (Nrf2/ARE) small molecule agonists: luciferase reporter gene qHTS assay in human keratinocytes (AID 1919969); further: nearly all actives have a fitted effect of over 35% in size
[3] = molecular target: Gonadotropin-releasing hormone receptor (Homo sapiens) (UniProt P30968); experiment: Human gonadotropin-releasing hormone receptor (GnRHR) small molecule agonists, calcium flux assay in GnRHR-HEK293 cells (AID 1920063); further: nearly all actives have a fitted effect of over 35% in size
Sequence of Gonadotropin-releasing hormone receptor (Homo sapiens) (P30968 whole entry, looked up): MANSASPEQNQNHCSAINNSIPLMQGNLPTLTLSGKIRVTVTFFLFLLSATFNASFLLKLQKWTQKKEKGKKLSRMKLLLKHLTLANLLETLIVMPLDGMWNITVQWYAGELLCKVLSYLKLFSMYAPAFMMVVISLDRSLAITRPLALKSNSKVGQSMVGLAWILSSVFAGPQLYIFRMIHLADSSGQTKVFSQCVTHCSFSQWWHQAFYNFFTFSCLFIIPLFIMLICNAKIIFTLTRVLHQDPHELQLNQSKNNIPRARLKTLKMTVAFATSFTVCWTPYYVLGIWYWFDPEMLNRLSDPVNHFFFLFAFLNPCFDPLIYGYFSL
Method in brief: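 Agonist mode: compounds at 15 concentrations, in triplicate, went onto calcium dye-loaded GnRHR-HEK293 cells. Intracellular calcium was then followed as 480/540 nm fluorescence at 1 s intervals over 3 min.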

[4] = molecular target: KiSS-1 receptor (Homo sapiens) (UniProt Q969F8); experiment: Human kisspeptin (KISS1R) small molecule agonists, calcium flux assay in KISS1R-HEK293 cells (AID 1920064; active means well fitted curve in the direction sought with a large enough effect in the repeat runs; an effect the other way counts as inactive or inconclusive)
Sequence of KiSS-1 receptor (Homo sapiens) (Q969F8 whole entry, looked up): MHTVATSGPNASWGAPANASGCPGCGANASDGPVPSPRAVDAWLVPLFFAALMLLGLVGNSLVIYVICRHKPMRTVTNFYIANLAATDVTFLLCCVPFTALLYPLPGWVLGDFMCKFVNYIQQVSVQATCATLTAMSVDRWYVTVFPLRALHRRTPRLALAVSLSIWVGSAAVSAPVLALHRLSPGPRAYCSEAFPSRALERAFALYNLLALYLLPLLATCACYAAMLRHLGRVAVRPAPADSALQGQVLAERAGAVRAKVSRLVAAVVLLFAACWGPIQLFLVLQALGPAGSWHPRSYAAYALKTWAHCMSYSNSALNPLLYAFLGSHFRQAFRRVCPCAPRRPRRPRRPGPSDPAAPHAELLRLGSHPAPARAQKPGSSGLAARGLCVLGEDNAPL
Method in brief: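 Agonist mode: intracellular calcium rise tracked at 1 s intervals over 3 min (480/540 nm) immediately after compound addition to dye-loaded KISS1R-HEK293 stable cells. Each compound tested at 15 concentrations in triplicate.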

[5] = G protein-coupled receptor (GPCR) small molecule agonists, calcium flux assay: HEK293 wild type cell line counter screen (AID 1920065)
Method in brief: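 Calcium flux counter screen: compound added in agonist mode at 15 concentrations in triplicate to dye-loaded parental HEK293 cells. Fluorescence (480/540) read kinetically for 3 min; ATP served as positive control.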

[6] = p53 small molecule agonists, cell-based qHTS assay with rat liver microsomes (AID 1963578)
Method in brief: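 Compound in DMSO added to p53RE-bla cells 5 h post-plating; rat microsomes/NADPH 0.5 mg/mL final; 16 h, 37 C; LiveBLAzer 2 h RT.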

[7] = p53 small molecule agonists, cell-based qHTS assay with human liver microsomes: qHTS cell viability counter screen (AID 1963579); further: nearly all actives have a fitted effect of over 45% in size
Method in brief: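 HLM-supplemented (0.5 mg/mL final) and NADPH-supplemented (0.5 mg/mL final) p53RE-bla cultures, 4,000 cells per well, were dosed with compounds in DMSO for 16 h at 37 C; luminescent ATP detection (CellTiter-Glo, 30 min, room temperature) quantified surviving cells.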

[8] = p53 small molecule agonists, cell-based qHTS assay with rat liver microsomes: qHTS cell viability counter screen (AID 1963580); further: nearly all actives have a fitted effect of over 45% in size
Method in brief: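 Luminescent ATP readout (CellTiter-Glo, 30 min at room temperature) reports viability of p53RE-bla HCT-116 cells after 16 h at 37 C with test compounds under metabolic activation by rat liver microsomes and NADPH at 0.5 mg/mL final each.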

[9] = p53 small molecule agonists, cell-based qHTS assay (AID 1963582; active means well fitted activation curve with a large enough effect in the signal ratio in the repeat runs, not every such curve was filed as active; the % refers to the signal ratio)
Method in brief: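 Read-out is beta-lactamase FRET fluorescence after 2 h at room temperature with LiveBLAzer B/G substrate. p53 response element-bla cells were treated 16 h at 37 C with compounds in DMSO, added 5 h after seeding.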

[10] = molecular target: 5-hydroxytryptamine receptor 2A (Homo sapiens) (UniProt P28223); experiment: 5-hydroxytryptamine receptor 2A (HTR2A) small molecule antagonists, cell-based qHTS assay (AID 1963586); further: nearly all actives have a fitted effect of over 45% in size
Sequence of 5-hydroxytryptamine receptor 2A (Homo sapiens) (P28223 whole entry, looked up): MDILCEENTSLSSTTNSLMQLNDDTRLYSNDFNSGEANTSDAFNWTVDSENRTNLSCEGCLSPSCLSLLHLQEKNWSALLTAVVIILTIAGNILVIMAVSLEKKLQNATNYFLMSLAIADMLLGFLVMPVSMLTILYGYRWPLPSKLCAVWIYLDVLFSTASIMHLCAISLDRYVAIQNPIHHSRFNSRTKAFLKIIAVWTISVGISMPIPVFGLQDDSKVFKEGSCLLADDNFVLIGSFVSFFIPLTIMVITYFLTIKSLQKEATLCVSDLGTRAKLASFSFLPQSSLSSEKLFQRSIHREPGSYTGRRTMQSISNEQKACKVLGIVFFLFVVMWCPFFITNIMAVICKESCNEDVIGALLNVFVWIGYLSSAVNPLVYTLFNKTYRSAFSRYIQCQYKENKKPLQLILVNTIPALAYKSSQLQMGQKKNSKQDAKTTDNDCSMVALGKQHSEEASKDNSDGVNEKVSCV
Method in brief: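 CHO cells stably expressing human HTR2A were plated for 18 h at 37 C, then loaded with calcium dye for 1 h. Compounds were preincubated 5 min at room temperature before DOI (4 nM solution) was added. Kinetic fluorescence was read for 3 min.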

[11] = molecular target: 5-hydroxytryptamine receptor 2A (Homo sapiens) (UniProt P28223); experiment: 5-hydroxytryptamine receptor 2A (HTR2A) small molecule agonists, cell-based qHTS assay (AID 1963587); further: nearly all actives have a fitted effect of over 30% in size
Method in brief: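 HTR2A-CHO cells, plated 18 h at 37 C/5% CO2, dye-loaded 1 h at 37 C; compounds in DMSO added by pin tool (agonist mode). Intracellular calcium flux read as kinetic fluorescence on FDSS over 2 min at 1 s intervals.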

[12] = molecular target: Muscarinic acetylcholine receptor M1 (Homo sapiens) (UniProt P11229); experiment: Cholinergic receptor muscarinic 1 (CHRM1) small molecule antagonists, cell-based qHTS assay (AID 1963588); further: nearly all actives have a fitted effect of over 40% in size
Sequence of Muscarinic acetylcholine receptor M1 (Homo sapiens) (P11229 whole entry, looked up): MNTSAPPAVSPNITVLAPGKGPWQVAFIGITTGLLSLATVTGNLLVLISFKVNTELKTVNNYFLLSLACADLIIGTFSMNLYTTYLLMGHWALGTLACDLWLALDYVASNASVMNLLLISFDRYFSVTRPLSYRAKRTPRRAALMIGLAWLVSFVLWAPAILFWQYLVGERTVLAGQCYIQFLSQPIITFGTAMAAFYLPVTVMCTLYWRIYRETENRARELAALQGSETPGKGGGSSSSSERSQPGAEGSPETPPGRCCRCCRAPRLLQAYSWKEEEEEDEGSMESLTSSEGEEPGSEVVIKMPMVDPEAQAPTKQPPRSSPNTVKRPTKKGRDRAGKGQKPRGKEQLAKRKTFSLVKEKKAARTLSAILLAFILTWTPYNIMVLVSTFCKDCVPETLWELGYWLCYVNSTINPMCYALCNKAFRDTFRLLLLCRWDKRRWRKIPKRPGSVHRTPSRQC
Method in brief: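 Compounds were tested at 15 concentrations in three independent runs. Dye-loaded CHRM1-CHO cells were exposed 5 min at room temperature before stimulation by acetylcholine added at 50nM. Intracellular calcium was read kinetically on FDSS for 3 min.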

[13] = molecular target: Muscarinic acetylcholine receptor M1 (Homo sapiens) (UniProt P11229); experiment: Cholinergic receptor muscarinic 1 (CHRM1) small molecule agonists, cell-based qHTS assay (AID 1963589); further: nearly all actives have a fitted effect of over 35% in size
Method in brief: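 Agonist-mode calcium-flux screen: compounds at 15 concentrations, three independent runs, were pin-transferred onto dye-loaded human CHRM1-CHO cells. Fluorescence was then recorded kinetically every second over minutes.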

[14] = cAMP Responsive Elements (CRE) small molecule agonists, cell-based qHTS assay (AID 1963590)
Method in brief: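 Agonist mode: compound added to CRE-bla HEK 293T cells (2,000/well, 18 h after plating) for 3 h at 37 C/5% CO2. Reporter activity detected via FRET beta-lactamase substrate, 2 h room-temperature loading.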

[15] = cAMP Responsive Elements (CRE) small molecule antagonists, cell-based qHTS assay (AID 1963591; active means well fitted inhibition curve with a large enough effect in the signal ratio in the repeat runs, not every such curve was filed as active; the % refers to the signal ratio)
Method in brief: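 Antagonist mode: compounds are added alongside the adenylyl cyclase activator NKH477 (0.25 uM final) to CRE-bla HEK293T cells for 3 h. LiveBLAzer FRET substrate, 2 h at room temperature, reports bla expression.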

[16] = molecular target: Beta-2 adrenergic receptor (Homo sapiens) (UniProt P07550); experiment: Adrenergic beta2 receptor (ADRB2) small molecule antagonists, cell-based qHTS assay (AID 1963592); further: series mostly up to about 92 µM; nearly all actives have a fitted effect of over 50% in size
Sequence of Beta-2 adrenergic receptor (Homo sapiens) (P07550 whole entry, looked up): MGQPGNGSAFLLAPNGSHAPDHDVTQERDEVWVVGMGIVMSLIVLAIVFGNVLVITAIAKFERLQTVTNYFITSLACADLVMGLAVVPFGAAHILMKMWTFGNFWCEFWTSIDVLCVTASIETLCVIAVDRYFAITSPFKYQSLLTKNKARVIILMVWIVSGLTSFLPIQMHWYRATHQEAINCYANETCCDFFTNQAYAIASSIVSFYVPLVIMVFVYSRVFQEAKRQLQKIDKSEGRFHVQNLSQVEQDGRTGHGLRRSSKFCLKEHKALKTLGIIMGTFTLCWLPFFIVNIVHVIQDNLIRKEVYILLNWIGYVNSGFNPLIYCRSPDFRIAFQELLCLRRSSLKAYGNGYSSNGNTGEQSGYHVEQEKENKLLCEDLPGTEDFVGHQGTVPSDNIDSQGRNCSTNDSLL
Method in brief: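 Assay format: CHO-ADRB2 cells, 18-20hr seeding at 37C/5% CO2, then compound plus 1nM isoproterenol agonist mix for 0.5hr RT. Homogeneous time-resolved fluorescence cAMP detection after 1hr, expressed as 665/615 nm ratio.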

[17] = molecular target: Beta-2 adrenergic receptor (Homo sapiens) (UniProt P07550); experiment: Adrenergic beta2 receptor (ADRB2) small molecule agonists, cell-based qHTS assay (AID 1963593);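 further: CHO cells stably overexpressing human ADRB2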
Method in brief: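 CHO cells stably over-expressing ADRB2 were plated overnight at 37C, then dosed with compounds plus a stimulation mix containing 100uM IBMX and 25uM Ro-20-1724 for 0.5hr at room temperature. cAMP was measured by HTRF competition, 1hr.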

[18] = molecular target: D(2) dopamine receptor (Homo sapiens) (UniProt P14416); experiment: Dopamine D2 receptor (DRD2) small molecule agonists, cell-based qHTS assay (AID 1963594); further: nearly all actives have a fitted effect of over 35% in size
Sequence of D(2) dopamine receptor (Homo sapiens) (P14416 whole entry, looked up): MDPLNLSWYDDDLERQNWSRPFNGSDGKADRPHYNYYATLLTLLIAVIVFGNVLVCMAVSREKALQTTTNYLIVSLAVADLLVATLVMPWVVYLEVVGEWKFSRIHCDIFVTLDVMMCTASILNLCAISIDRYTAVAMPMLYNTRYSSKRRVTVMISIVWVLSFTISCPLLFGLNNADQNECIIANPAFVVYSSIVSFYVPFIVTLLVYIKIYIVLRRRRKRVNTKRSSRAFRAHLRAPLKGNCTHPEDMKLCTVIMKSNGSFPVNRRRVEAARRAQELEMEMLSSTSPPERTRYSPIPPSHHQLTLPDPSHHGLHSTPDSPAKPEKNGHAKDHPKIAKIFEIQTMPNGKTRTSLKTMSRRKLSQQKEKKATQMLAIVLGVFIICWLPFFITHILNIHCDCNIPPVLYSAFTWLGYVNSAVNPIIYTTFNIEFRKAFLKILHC
Method in brief: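 HEK293 cells stably expressing DRD2 were cultured 24 h at 37 C, then given Ro20-1724 (0.1 mM final) and compounds for 10 min at room temperature. NKH477 (200nM) was then added for 30 min. cAMP was read by HTRF.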

[19] = molecular target: D(2) dopamine receptor (Homo sapiens) (UniProt P14416); experiment: Dopamine D2 receptor (DRD2) small molecule antagonists, cell-based qHTS assay (AID 1963595; active means well fitted inhibition curve with a large enough effect in the signal ratio in the repeat runs, with a control signal flat; the % refers to the signal ratio)
Method in brief: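 HEK293 cells stably expressing DRD2 were preincubated with 0.1 mM Ro20-1724, then with compound for 10 min at room temperature. Cells were stimulated with 200 nM NKH477 plus 12 nM quinpirole for 30 min, and cAMP was read by HTRF.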

[20] = p53 small molecule agonists, cell-based qHTS assay: qHTS cell viability counter screen (AID 1963581); further: nearly all actives have a fitted effect of over 45% in size
Method in brief: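 Counter screen read by CellTiter-Glo luminescence (ATP content, 30 min at room temperature), run in the same wells as the beta-lactamase reporter read. HCT-116 p53RE-bla cells saw compounds for 16 h at 37 C.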
On the % scale 0 is the no-effect control and ±100 the full control effect.

CCOC(=O)C(=O)OCC
inactive: Potency [1] | Potency [2] | Potency [3] | outcome [4] | outcome [5] | Potency [6] | Potency [7] | Potency [8] | Potency [9] | Potency [10] | Potency [11] | Potency [12] | Potency [13] | Potency [14] | Potency [15] | Potency [16] | Potency [17] | Potency [18] | Potency [19]

CCn1cc(C(=O)O)c(=O)c2cc(F)c(N3CCN(C)CC3)cc21
inactive: activity change, negative = cytotoxicity [1] 14.8% [at 19 µM] | activity, positive = activation [2] -5.55% [at 19 µM] | activity change [3] -1.03% [at 11.8 µM, active compounds read high] | activation [4] -0.924% [at 15.8 µM] | activation [5] -0.469% [at 11.8 µM] | activation [6] -1.11% [at 13.6 µM] | activity change, negative = cytotoxicity [8] -0.739% [at 13.5 µM] | activity change, negative = cytotoxicity [20] -4.59% [at 13.5 µM] | activation [9] -0.0544% [at 13.5 µM] | activation [14] -2.07% [at 19 µM] | activity change, negative = inhibition [15] -14.3% [at 18.9 µM] | activity change, negative = inhibition [16] 0.624% [at 19 µM] | Potency [17] | activation [18] 19.5% [at 19 µM] | activity change, negative = inhibition [19] 4.28% [at 18.9 µM]

Cc1occc1C(=O)Nc1ccc(C(=O)N2CCC(F)(F)/C(=C\C(=O)N3CCC(N4CCCCC4)CC3)c3ccccc32)cc1
inactive: Potency [1] | Potency [2] | Potency [3] | outcome [4] | outcome [5] | Potency [6] | Potency [8] | Potency [9] | Potency [10] | Potency [11] | Potency [13] | Potency [14] | Potency [15] | Potency [16] | Potency [17] | Potency [18] | Potency [19]

COc1ccc([C@@H]2Sc3ccccc3NC(=O)[C@@H]2O)cc1
inactive: Potency [1] | Potency [2] | Potency [3] | outcome [4] | outcome [5] | Potency [6] | Potency [7] | Potency [9] | Potency [10] | Potency [11] | Potency [12] | Potency [13] | Potency [14] | Potency [16] | Potency [18] | Potency [19]

CCCCCCCCCCCC[N+](C)(C)CC(=O)[O-]
inactive: Potency [1] | Potency [2] | Potency [3] | outcome [4] | outcome [5] | Potency [6] | Potency [8] | Potency [20] | Potency [14] | Potency [16] | Potency [17] | Potency [18] | Potency [19]

O=C(O)CCNC(=O)c1ccc(N=Nc2ccc(O)c(C(=O)O)c2)cc1
inactive: Potency [1] | Potency [2] | Potency [3] | outcome [4] | outcome [5] | Potency [6] | Potency [7] | Potency [8] | Potency [9] | Potency [14] | Potency [16] | Potency [18] | Potency [19]

CCC(C)CCCC(C)(C)O (stereo not given)
inactive: Potency [1] | Potency [2] | Potency [3] | outcome [4] | outcome [5] | Potency [6] | Potency [7] | Potency [8] | Potency [9] | Potency [11] | Potency [13] | Potency [14] | Potency [15] | Potency [16] | Potency [17] | Potency [18] | Potency [19]
